Screening results: PubChem, National Center for Advancing Translational Sciences (NCATS)
D1 antagonist: antagonists of human D1 dopamine receptor; activity change, negative = inhibition, % at 10 µM; P21728; HEK293 TREx D1 cells, calcium flux, dopamine EC80; active compounds read low; AID 504652; 360,000 compounds, 3.2% hits; in the data active means activity change below about -30%; further: on the % scale 0 is the no-effect control and ±100 the full control effect
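HEK293 T-REx cells expressing inducible, force-coupled D1 receptor; no-wash Ca dye, 30–90 min RT. Cmpd → 180 s read at 1 Hz → EC80 DA → 180 s read.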
D1 ag: activates the human D1 dopamine receptor; P21728; HEK293 T-REx D1 cells, calcium flux, agonist mode; activation, % at 2 µM; 360,000 compounds, 1% hits; AID 504660; further: 0% is about no effect
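Agonism was scored from calcium flux recorded over 180 s (1 read/s) after pintool compound addition, following a 10-cycle baseline. Cells were inducible force-coupled HEK293 TREx D1, plated overnight at 30 C and loaded with no-wash calcium dye.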
TRHR ag: TRH receptor (human) agonism; P34981; TRHR cells, calcium flux fluo-8, FDSS agonist mode; activation, % at 2 µM; 360,000 compounds, 0.18% hits; further: 0% is about no effect
Target sequence (P34981 whole entry, looked up): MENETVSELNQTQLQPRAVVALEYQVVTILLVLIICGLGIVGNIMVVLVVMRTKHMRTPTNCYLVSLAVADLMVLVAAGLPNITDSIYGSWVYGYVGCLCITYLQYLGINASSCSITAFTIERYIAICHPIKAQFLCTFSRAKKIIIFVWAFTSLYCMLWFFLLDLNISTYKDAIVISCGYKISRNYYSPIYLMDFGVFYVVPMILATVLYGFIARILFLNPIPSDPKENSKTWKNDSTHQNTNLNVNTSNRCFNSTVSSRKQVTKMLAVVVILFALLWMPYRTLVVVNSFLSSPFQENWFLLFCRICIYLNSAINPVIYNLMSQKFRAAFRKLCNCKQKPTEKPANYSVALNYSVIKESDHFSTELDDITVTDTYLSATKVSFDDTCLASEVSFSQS
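TRHR-expressing cells, plated overnight in medium with 10% serum, were loaded with fluo-8 calcium dye at room temperature. After a 10 s baseline, library compound was pin-added and calcium release was recorded kinetically (ex 480/em 530) as agonist response.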
TRHR enhancer: allosteric enhancers of human TRH receptor | P34981 | TRHR cells, fluo-8 calcium fluorescence, EC20 TRH enhancement | enhancement, % at 2 µM | 360,000 compounds, 0.66% hits | AID 493056; in the data active means enhancement above about 30%; further: 0% is about no effect
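Enhancer read-out: after compound pinning and an initial kinetic agonist-mode read, an EC20 of TRH (10 nM final) was injected and fluo-8 calcium signal (Ex 480/Em 530) followed at 1 s/cycle for 100 cycles in TRHR-expressing cells.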
D1 potentiator: potentiators of human D1 dopamine receptor; 360,000 compounds, 0.036% hits; HEK293 TREx D1 cells, calcium flux, dopamine EC20 potentiation; potentiation, % at 10 µM; P21728; AID 504651; in the data active means potentiation above about 30%; further: 0% is about no effect
* marks the source's active call; other numbers are inactive results; · = not tested or not shown. The list is not random: actives were taken first. Their share in the collection is about 4.6%. Unless noted, no stated cut-off is given here; in the data, active means activation above about 30%; inactive means the rest.

SMILES	D1 antagonist	D1 ag	TRHR ag	TRHR enhancer	D1 potentiator
O=C(NCCO)c1ccc(-c2nnc(Nc3ccc(OC(F)(F)Cl)cc3)c3ccccc23)cc1	-3	0	0	0	-4
COc1ccc(OC)c(C(O)c2coc3ccc(O)c(CN4CCOCC4)c23)c1 (stereo not given)	-30*	6	-1	5	-4
Cc1ccc(NC(=O)CCN2C(=O)c3ccccc3C2=O)cc1	-7	1	0	-8	-2
O=C(Nc1ccccc1)c1cc(S(=O)(=O)Nc2cccnc2)ccc1Cl	1	6	0	5	8
Cc1nc(/C=C/c2ccccc2)[nH]c(=O)c1-c1ccccc1	-43*	-1	1	-2	-4
CCCSc1nnc(NC(=O)c2nc(SC)ncc2Cl)s1	-36*	0	0	0	-4
CCN(CC)S(=O)(=O)c1ccc(C(=O)N2CCN(CCN3C(=O)c4cccc5cccc(c45)C3=O)CC2)cc1	5	2	-1	19	3
O=c1c2nccnc2[nH]c(=S)n1Cc1ccccc1	7	6	0	5	0
CC1(C)SC(=S)N(/N=C/c2ccccc2)C1N(O)C(=O)Nc1ccc([N+](=O)[O-])cc1 (stereo not given)	-37*	19	0	8	-3
CCOc1ccc(NC(=O)CC2C(=O)N(c3ccccc3)C(=O)N2CCc2ccc(OC)cc2)cc1 (stereo not given)	-28	3	0	-3	-2
Cc1cccc(NC(=O)CCNS(=O)(=O)c2ccc(Cl)cc2)c1	0	1	0	20	-3
Cc1nn(C)cc1NC(=O)Cn1nc(C(F)(F)F)cc1C1CC1	-67*	-1	0	-1	-7
N#CCC(CNc1ncc(C(F)(F)F)cc1Cl)OC(=O)c1ccc(Cl)cc1Cl (stereo not given)	9	31*	0	-2	-3
CCOc1ccc(-c2cc(CCCC(=O)NCCc3ccc(OCC)c(OCC)c3)no2)cc1	-33*	9	0	-9	-4
O=c1cc(Nc2ccc3c(c2)OCCO3)[nH]c(=O)n1C1CCCCC1	8	11	1	5	1
Cc1ccc2[nH]c(=O)c(CN(CCCN(C)C)C(=S)NCCc3ccccc3)cc2c1	5	2	2	8	-7
Cc1ccc2c(=O)cc(C(=O)Nc3c(C(=O)Nc4cccc(Cl)c4)oc4ccccc34)oc2c1	-46*	-2	0	6	3
COc1ccc(Cl)cc1NC(=S)N1CCCCCC1	-2	1	0	40*	0
CCCCCc1c(C)nc(Nc2ccc(F)cc2)[nH]c1=O	-29	21	5	-8	-7
Cc1ccc2c(C(=O)CN3CCC4(CC3)OCCO4)c(C)[nH]c2c1	-13	5	0	-1	-3
Cc1ccccc1CN1C(=O)c2ccccc2Sc2ccc(C(=O)NC3CCCCC3)cc21	-1	3	0	-5	-5
Cc1ccnc(NC(=O)c2ccc(COc3c(F)c(F)cc(F)c3F)o2)c1	-1	9	-1	-4	-11
CCc1ccccc1NC(=O)c1cnc2sc(N3CCOCC3)nn2c1=O	-10	3	0	4	-4
Cc1ccc(/C=C/c2nc3ccccc3[nH]2)cc1	-14	-1	-1	8	-3
Cc1cc2c(s1)c1cnn(Cc3ccc(SC(F)(F)F)cc3)c(=O)c1n2C	7	4	0	-4	7
SMILES	D1 antagonist	D1 ag	TRHR ag	TRHR enhancer	D1 potentiator
CCOc1ccc(C2C(=O)N(C3CCCCCC3)CC(=O)N2CCC2=CCCCC2)cc1OC (stereo not given)	6	0	1	8	1
Cc1ccc(C)c(Cn2cc(CCC(=O)NC3CCCCC3)c3ccccc32)c1	-8	-1	-1	-6	-1
Cc1oc2ccc(NS(=O)(=O)c3ccc(F)cc3)cc2c1C(=O)O	16	-1	1	2	3
O=C(CSc1n[nH]c(=O)n1C1CC1)c1ccc2c(c1)OCCO2	-1	13	-1	-1	-2
COc1cc(C)c(C)cc1S(=O)(=O)Nc1cccc(-c2ccc(N3CCOCC3)nn2)c1	-69*	-2	0	-23	-3
O=C(Nc1scc(-c2cccs2)c1C(=O)O)c1cccs1	-84*	3	0	-3	-4
Fc1ccc2[nH]c3c(c2c1)CN(C(=S)NCc1ccccc1)CC3	-38*	6	-2	6	-4
Cc1csc2nc(COC(=O)c3ccc(NC(=O)C(C)C)cc3)cc(=O)n12	-18	8	1	-3	1
CN(CC(=O)NC(=O)NCc1ccccc1)Cc1ccc(Cl)c(Cl)c1	-6	11	0	2	-1
COc1cccc(NC(=O)c2ccc(CN3CCN(c4ccccc4)CC3)cc2)c1	6	0	0	3	1
COCCCNC(=O)Cn1c(=O)n(-c2ccc(C)cc2)c(=O)c2c1c1cc(C)ccc1n2C	9	-1	0	-5	-1
CCOc1ccccc1C1CC(=O)NC(SCC)=C1C#N (stereo not given)	-5	0	-2	34*	-2
CCCOc1ccccc1N1C(=O)CC(N(O)c2ccccc2)C1=O (stereo not given)	13	2	0	38*	2
Cc1ccc(C)c(N2CCN(C(=O)NCc3noc4ccccc34)CC2)c1	-42*	1	0	-1	-2
C/C(=N\OC(=O)c1c(-c2ccccc2Cl)noc1C)c1nccs1	-5	1	0	14	-3
COc1cc(OC)cc(-c2c(-c3cccs3)c3cc(Br)ccc3n2C)c1	·	-1	0	-2	-6
COC(=O)CC1Oc2ccccc2-n2cc(-c3ccc(F)cc3)nc21 (stereo not given)	6	3	-1	-3	-4
Cc1nnc(NC(=O)NC(C)N2C(=O)C3C4C=CC(C4)C3C2=O)s1 (stereo not given)	-5	2	0	-3	-6
Cc1ccc(-c2cc3nccc(-c4cc([N+](=O)[O-])ccc4O)n3n2)cc1	5	13	4	21	-4
Cc1nc2cccnc2n1-c1cccc(C(=O)N2CCN(c3cccc(Cl)c3)CC2)c1	-32*	5	-1	-4	-4
Cc1ccc(CNc2nc(-c3ccco3)nn2S(C)(=O)=O)cc1	-27	5	-1	16	-2
O=C(c1cccc(Cl)c1)N1CCN(Cc2ccc3c(c2)OCO3)CC1	-3	2	0	0	-3
Cc1cc(C(=O)OCC(=O)NC(=O)c2cccn2C)c2ccccc2n1	17	45*	-1	-10	-4
Cc1ccccc1NC(=O)CCC(=O)N/N=C/c1ccncc1	-40*	11	3	-3	-3
CC(C)C(C(=O)OCC(=O)c1cccc([N+](=O)[O-])c1)N1C(=O)[C@@H]2[C@H]3CC[C@H](C3)[C@@H]2C1=O (stereo not given in full)	-33*	2	0	-4	2
